Measured values taken from PubChem BioAssay AID2391 (Southern Research Specialized Biocontainment Screening …, 2010).
About 410 (0.13%) of roughly 310,000 compounds were called active. About 2% were inconclusive and are not listed. How the calls were made is not given here. The list is a sample of the results. Potency and affinity values are given separately.

Assay: inhibition of RSV-induced cytopathic effect – HEp-2 cells, primary 10 µM value included (AID 2391)
Details: at 10 µM, active compounds read high

CPE inhibition, inactive:
N#Cc1ccc(CN2CCN(C(=O)CC(NC(=O)c3ccccc3)c3ccccc3)CC2)cc1 (stereo unspecified) 2.31%
COC(=O)/C=C1\S/C(=N/NC(=O)c2ccc(OC)cc2)NC1=O -1.09%
C/C(N)=C(/C#N)C(=O)COC(=O)c1ccc(C#N)cc1 0.83%
C/C(N)=C(/C#N)C(=O)COC(=O)c1ccc(O)cc1 1.45%
O=C1CC(C(=O)N2CCc3ccccc32)CN1c1ccc(F)cc1 (stereo unspecified) 2.7%
O=C(CNC(=O)c1ccc(Cl)cc1)OCc1nc2ccccc2s1 3.12%
Cc1ccc(-c2nc3cccnc3s2)cc1NS(C)(=O)=O 0.25%
Cc1cc(-c2nc3cccnc3s2)ccc1NS(=O)(=O)c1cccs1 3.81%
CCOc1ccc(NC(=O)CN(C)S(=O)(=O)c2ccc(-c3ccc(=O)[nH]n3)s2)cc1 3.93%
CCOC(=O)c1ccc(NC(=S)N2CCSC2c2ccc(Cl)cc2)cc1 (stereo unspecified) 52%
CCOC(=O)c1ccc(NC(=S)N2CCSC2c2ccc(OC)cc2)cc1 (stereo unspecified) 11.4%
O=C(Cn1ncc2c1-c1ccccc1OC2)N1CCN(Cc2ccccc2)CC1 -1.42%
COc1ccc(C(=O)NN2CCCCC2)cc1OC 1.22%
COc1ccccc1COCC(O)CN1CCN(S(=O)(=O)c2cccc(F)c2)CC1 (stereo unspecified) 0.54%
Cc1ccc(NC(=O)CC(N)=S)cc1 0.37%
CC(=O)COc1ccc2c3c(c(=O)oc2c1)CCCC3 27%
O=C(O)COc1ccc2c3c(c(=O)oc2c1)CCCC3 -1.38%
O=C(O)c1ccccc1NCc1ccco1 0.7%
CC(=O)Nc1ccc(S(=O)(=O)n2cnc3cc(C)c(C)cc32)cc1 14.6%
CCc1ccc(/C(C)=N/NC(=O)CNC(=O)/C=C/c2ccccc2OC)cc1 5.6%
COc1ccc(/C(C)=N/NC(=O)CNC(=O)/C=C/c2ccccc2OC)cc1 2.31%
O=c1cc(CN2CCN(C/C=C/c3ccccc3)CC2)c2cc(O)c(-c3ccccc3)cc2o1 2.21%
CC(=O)NCCN=C(C)c1sc2ccccc2c1O 2.52%
CCCCNC(=O)CC1N=C2c3ccccc3N=C(SCC(=O)Nc3ccccc3OC)N2C1=O (stereo unspecified) 8.13%
CCCCNC(=O)CC1N=C2c3ccccc3N=C(SCC(=O)Nc3cccc(OC)c3)N2C1=O (stereo unspecified) 0.81%
Cn1ccnc1SCC(=O)Nc1cccc(S(=O)(=O)N2CCCCC2)c1 5.08%
O=C(Nc1nc(-c2ccc(Cl)cc2Cl)cs1)C1CCCO1 (stereo unspecified) 7.12%
COc1ccc(C(=O)NCc2nc3ccccc3[nH]2)cc1OC 1.66%
COc1cc(/C=C/C(=O)NCc2nc3ccccc3[nH]2)cc(OC)c1OC 3.24%
CCCSC1=C(C#N)C(c2cccs2)CC(=O)N1 (stereo unspecified) 0.6%
CC1=C(C(=O)OC(C)C)C2(O)C(=O)c3ccccc3C2(O)N1 (stereo unspecified) 0.34%
CC(C)CNC(=O)c1cc([N+](=O)[O-])ccc1N1CCCCC1 1.62%
CC12CCC(=O)C=C1CCC1C2C(=O)CC2(C)C1CC[C@]2(O)C(=O)CO (stereo partly specified) 1.47%
CC(CCc1ccc(O)cc1)NCc1ccc(Cl)cc1Cl (stereo unspecified) 0.07%
CC(CCc1ccc(O)cc1)NCCC(c1ccccc1)c1ccccc1 (stereo unspecified) 1.43%
COc1ccc(C(=O)NCc2nnc(SCC(=O)N3CCC(C)CC3)o2)cc1 1.04%
Cc1ccc(C2(c3ccc(C)cc3)CC2C(=O)NC(C)C)cc1 (stereo unspecified) 10.9%
O=C(Nc1cccc(C(=O)Nc2cccc(C(F)(F)F)c2)c1)c1ccc(=O)[nH]c1 0.31%
Cc1cc(OC(C)C(=O)NCCN2CCOCC2)c2c(C)cc(=O)oc2c1 (stereo unspecified) 1.3%
COC(=O)Nc1ccc(S(=O)(=O)N2CCCc3ccccc32)cc1 1.75%
CC(=O)Nc1ccc(S(=O)(=O)N2CCCc3ccccc32)cc1 1.45%
COc1ccccc1CCNS(=O)(=O)c1cc2c3c(c1)CCN3C(=O)CC2 2.18%
CC(=O)c1cc2c(cc1NC(=O)c1ccc(C)cc1)OCO2 1.4%
COc1ccc(CC(=O)Nc2cccc(-c3cn4ccccc4n3)c2)cc1 20.4%
Cc1cccc2nc(-c3cccc(NC(=O)c4ccc(Cl)cc4)c3)cn12 6.87%
Cc1cc(Cl)cc(C)c1OCCCCn1ccnc1 0.28%
Cc1cc(Cl)cc(C)c1OCCCCCn1ccnc1 16.9%
Cc1cc(C(=O)Nc2ccccc2C)c2ccccc2n1 -1.47%
CCn1c(SCc2ccc(F)cc2)nnc1-c1nn(-c2ccccc2)ccc1=O 5.54%
CCn1c(SC)nnc1-c1nn(-c2ccccc2)ccc1=O 3.93%
CCOc1ccc(Nc2ccc(S(=O)(=O)N3CCN(C)CC3)cc2[N+](=O)[O-])cc1OCC 2.73%
C/C(N)=C(/C#N)C(=O)CSc1nc2ccccc2c(=O)n1-c1ccc(C)c(Cl)c1 3.58%
C/C(N)=C(/C#N)C(=O)CSc1nc2ccccc2c(=O)n1-c1ccc(C)cc1 1.33%
COC(=O)c1cc2c(C)c(C)c3ccccn3c-2c1C(=O)OC 2.03%
COC(=O)c1cc2n3ccccc3c(C)c(-c3ccccc3)c-2c1C(=O)OC 25.1%
COc1ccc(NC(=O)C2C3C=CC4(O3)C2C(=O)N(CCN2CCCCC2C)C4C(=O)NC2CCCCC2)cc1 (stereo unspecified) -0.76%
Cc1cc(C)c(C)c(C(=O)CSc2nnc(-c3ccc4[nH]c(C)c(C)c4c3)o2)c1C 55.5%
Cc1[nH]c2ccc(-c3nnc(SCC(=O)c4ccc(F)cc4)o3)cc2c1C -1.57%
COc1cc(C)c(C(C)C)cc1S(=O)(=O)n1cnc(C)c1 11.6%
Cc1cc(C)c2c(-n3cccc3)c(C(=O)NNS(=O)(=O)c3ccccc3)sc2n1 15.3%
Cc1cc(C)c2c(-n3cccc3)c(C(=O)NNS(=O)(=O)c3ccc(Br)cc3)sc2n1 53.3%
COc1ccc(N(CC(=O)NCc2ccc(Cl)cc2)S(=O)(=O)c2c(C)n[nH]c2C)cc1 2.71%
O=C(O)c1cc(NS(=O)(=O)c2cccs2)cc(NS(=O)(=O)c2cccs2)c1 0.42%
Cc1cc(C)n2nc(-c3ccccc3)cc2n1 -2.3%
COc1ccc(-c2cc3nc(C)cc(C)n3n2)cc1 2.75%
COc1ccc(CNc2ncnc3sccc23)cc1OC 0.7%
COc1ccc(NCC(=O)Nc2cc(S(=O)(=O)N3CCOCC3)ccc2N2CCOCC2)c(OC)c1 1.68%
COc1ccccc1CC(=O)Nc1cc(S(=O)(=O)N2CCOCC2)ccc1N1CCOCC1 0.24%
CC1CCCC(C)N1C(=O)CSc1nccc(=O)[nH]1 (stereo unspecified) 0.35%
COC(=O)c1ccc(C(=O)OCc2nc3cc4ccccc4cc3[nH]2)cc1 2.73%
Nc1ccc(C(=O)OCc2nc3ccccc3[nH]2)cc1 1.24%
Cc1ccc2nc(Cc3ccc(N)cc3)[nH]c2c1 -0.3%
Nc1ccc2nc(Cc3ccccc3)[nH]c2c1 -1.63%
Cc1cccc(N2CCN(C(=O)C3CCC(=O)N(C4CC4)C3)CC2)c1C (stereo unspecified) -0.26%
O=C(Cc1ccc(-n2c(=O)c3ccccc3n(CC(=O)Nc3ccc(F)cc3F)c2=O)cc1)NCc1ccco1 -0.99%
CCN(CC(=O)Nc1ccc(OC)cc1)C(=O)c1ccccc1Sc1ccccc1C#N -1.42%
COc1ccccc1CNC(=O)C1CCN(S(=O)(=O)c2cccc3cccnc23)CC1 3.16%
Cc1ccc(NC(=O)C2CCCN2S(=O)(=O)c2cccc3cccnc23)cc1F (stereo unspecified) 52.8%
COc1ccccc1CNC(=O)C1CCCN(S(=O)(=O)c2cccc3cccnc23)C1 (stereo unspecified) 0.63%
Cc1cc(C)cc(NC(=O)C2CCCN2S(=O)(=O)c2cccc3cccnc23)c1 (stereo unspecified) 58.5%
Cc1ccccc1NC(=O)C1CCCN(S(=O)(=O)c2cccc3cccnc23)C1 (stereo unspecified) 0.2%
COc1ccc(NC(=O)C2CCCN2S(=O)(=O)c2cccc3cccnc23)c(OC)c1 (stereo unspecified) 7.4%
COc1cccc(CN2CC(C(=O)NCCn3ccc(C)n3)CCC2=O)c1 (stereo unspecified) 0.1%
Cc1ccc2[nH]c(=O)c(N3CCOCC3)c(-c3ccccc3)c2c1 0.29%
CSCCC1NC(=O)N(CC(=O)Nc2c(C(C)C)cccc2C(C)C)C1=O (stereo unspecified) -0.56%
C/C(CCc1ccccc1)=N\NC(=O)CC(=O)NCCc1ccccc1 1.3%
CCSc1nnc(SCC(=O)N2CCN(C(=O)c3ccco3)CC2)s1 1.6%
Cc1ccc(-c2noc(CCC(=O)NCCc3ccccc3Cl)n2)cc1 15.4%
CCOc1ccc(CNC(=O)CCn2c(=O)oc3ccccc32)cc1 2.74%
Cc1c(C(=O)NCc2cccs2)oc2ccccc12 6.49%
Cn1c(C(=O)NCC2CCCO2)cc2oc3ccccc3c21 (stereo unspecified) 3.52%
Cc1ccc(CNC(=O)c2cc3c(=O)n(C)c4ccccc4c3n2C)cc1 0.79%
Cn1c(C(=O)NCc2cccs2)cc2c(=O)n(C)c3ccccc3c21 0.91%
Cc1ccc2c(c1)cc(C(=O)N[C@@H](Cc1ccccc1)C(=O)O)n2C 1.38%
COCCNC(=O)c1cc2oc3ccccc3c2n1C 1.43%
COc1ccc(CNC(=O)c2cc3c(=O)[nH]c4ccccc4c3n2C)cc1 2.27%
